According to PubChem BioAssay AID539 (SRMLSC, 2006):
About 320 (0.49%) of roughly 65,000 compounds were called active.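 The calls were made as follows: active = top-ranked compounds by inhibition in the single 10 µM screen, taking a fixed number of the strongest; inactive = the rest, inconclusive results apart.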 For the sample, actives were picked, then their nearest neighbours and some compounds at random.

System: phosphomevalonate kinase (Streptococcus pneumoniae D39)
Assay: S. pneumoniae PMK inhibitors, primary screen, biochemical, mevalonate pathway, pilot trial included (AID 539);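 also: 0% = full reaction with DMSO carrier and 100% = background rate without enzyme reaction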
Details: purified PMK, PK/LDH-coupled NADH absorbance 340 nm, at 10 µM, stronger effect = higher value
[1] = measured here: pilot screen replicates

| SMILES | inhibition | inhibition [1] [%] |
| --- | --- | --- |
| CCN(CC)S(=O)(=O)c1cccc(C(=O)NCC(=O)OCC(=O)NCc2ccccc2)c1 | 0% (inactive) |  |
| c1ccc(CCn2nnnc2CN2CCN(C3CCCC3)CC2)cc1 | 0% (inactive) | 0.5 |
| CCC(C)n1[nH]c(=O)cc1N (configuration not stated) | 5% (inactive) |  |
| CCCN(c1ccc(C(C)C)cc1)S(=O)(=O)c1c(C)[nH]c(=O)[nH]c1=O | 8% (inactive) |  |
| Cn1c(=O)[nH]c(=O)c2c1nc(Br)n2CCCCSc1nc2ccccc2o1 | 8% (inactive) |  |
| CCOC(=O)N1CCN(Cc2nc3c(c(=O)n(C)c(=O)n3C)n2Cc2ccccc2)CC1 | 2% (inactive) | 1 |
| Cc1nn2c3cc(N4CCOCC4)ccc3nc2c2ccccc12 | 0% (inactive) |  |
| Cc1ccc(C)n1C(Cc1ccccc1)C(=O)O (configuration not stated) | 7% (inactive) |  |
| Cc1ccccc1C(=O)Nc1cccc(-c2nnc(SCC(=O)O)n2C)c1 | 7% (inactive) |  |
| Nc1c(C(=O)NCc2ccccc2)nnn1Cc1cccc(Cl)c1 | 0% (inactive) |  |
| CCc1ccccc1NC(=O)c1cccs1 | 7% (inactive) |  |
| CCOC(=O)C1CCN(C(=O)C2CCN(S(=O)(=O)N3CCCC3)CC2)CC1 | 30% (active) |  |
| C=CCn1c(C)cc(C(=O)CN2C(=O)c3ccccc3C2=O)c1C | 13% (inactive) |  |
| CCc1nnc(NC(=O)c2cccs2)s1 | 35% (active) |  |
| CC(C)C(NC(=O)c1cccc(S(=O)(=O)N2CCOCC2)c1)C(=O)NCCc1ccccn1 (configuration not stated) | 11% (inactive) |  |
| O=C(NCCCN1CCCCCC1)C1CC(=O)N(C2CCCC2)C1 (configuration not stated) | 12% (inactive) |  |
| COCCNC(=O)C(C#N)c1nc2ccccc2nc1N1CCN(Cc2ccc3c(c2)OCO3)CC1 (configuration not stated) | 2% (inactive) |  |
| CCC(=O)c1ccc(OCC(O)CN2CCN(c3cccc(C(F)(F)F)c3)CC2)cc1 (configuration not stated) | 0% (inactive) |  |
| O=C(Nc1ccc(S(=O)(=O)N2CCCC2)cc1Cl)C1=COCCO1 | 14% (inactive) |  |
| CCOCCCN1C(=O)CN(C2CCCCC2)C(=O)C1c1ccc(OCC)c(OC)c1 (configuration not stated) | 29% (active) |  |
| CCC1CCCCN1CCNC(=O)c1[nH]c(C)c(C(C)=O)c1C (configuration not stated) | 1% (inactive) |  |
| COc1ccc(NC(=O)C2CCCN(S(=O)(=O)c3cccc4cccnc34)C2)cc1 (configuration not stated) | 8% (inactive) |  |
| COc1ccccc1N1CCN(c2nc3ccccc3n3nnnc23)CC1 | 7% (inactive) |  |
| COc1ccc(S(=O)(=O)N2CCC(C(=O)N3CCOCC3)CC2)cc1OC | 8% (inactive) |  |
| Cn1c(SCC(=O)Nc2cccc(O)c2)nnc1-c1ccc(S(=O)(=O)N2CCOCC2)cc1 | 0% (inactive) |  |

| SMILES | inhibition | inhibition [1] [%] |
| --- | --- | --- |
| COC(=O)CCSc1nccn1Cc1ccccc1 | 0% (inactive) |  |
| Cc1ccc(S(=O)(=O)N2CCOCC2)cc1C(=O)NCc1ccc(F)cc1 | 8% (inactive) |  |
| Cc1ccccc1-n1nnc2c(=O)oc3ccccc3c21 | 10% (inactive) | 4 |
| CCc1nnc(NC(=O)CSc2nnc(COc3ccc(C#N)cc3)n2-c2ccccc2)s1 | 4% (inactive) |  |
| CCOC(=O)c1nnn(-c2nc(OC)nc(N(C)C)n2)c1-c1ccccc1 | 17% (inactive) |  |
| CCOC(=O)Cc1csc(NC(=O)C(C)(C)C)n1 | 4% (inactive) |  |
| Cc1ccc(-c2ccc(=O)n(CC(=O)NCCCN3CCCCC3)n2)cc1 | 18% (inactive) |  |
| COc1ccc(OC)c2c1sc(=NC(=O)CN1C(=O)CCC1=O)n2C | 12% (inactive) |  |
| c1ccc(CCN2CN=C(Nc3nc4ccccc4o3)NC2)cc1 | 7% (inactive) |  |
| Fc1c(F)c(C(F)(F)F)c(F)c(F)c1N1CCN(c2ccc3nnc(C(F)(F)F)n3n2)CC1 | 0% (inactive) |  |
| COc1ccc(C2C(C(=O)Nc3ccccc3OC)=C(C)Nc3nnnn32)c(OC)c1 (configuration not stated) | 8% (inactive) |  |
| CCCCCOC(=O)C1=C(C)Nc2nnnn2C1c1ccc(OC)c(OC)c1OC (configuration not stated) | 11% (inactive) |  |
| Cc1cccc(NC(=O)c2ccc3ccccc3n2)n1 | 0% (inactive) | 0.5 |
| O=C(COc1ccc2c3c(c(=O)oc2c1)CCC3)NC1CCCCC1 | 15% (inactive) |  |
| COc1ccccc1NC(=O)C1=C(C)NC2=C(C(=O)CCC2)C1c1ccc(C)o1 (configuration not stated) | 26% (active) |  |
| CC(=O)C1C(c2ccc(Cl)cc2)NC(=O)NC1(O)C(F)(F)F (configuration not stated) | 7% (inactive) |  |
| CCC(CC)C(=O)Nc1cccc(C(=O)N2CCCC2)c1 | 4% (inactive) |  |
| Clc1ccc(Cn2ncc3c(NCc4cccnc4)ncnc32)cc1 | 9% (inactive) | 1.5 |
| COc1cc(OC)cc(C(=O)Nc2ncc3c(n2)CC(C)(C)CC3=O)c1 | 11% (inactive) |  |
| CCCCNc1nc2c(c(=O)n(C)c(=O)n2C)n1Cc1cccc(OC)c1 | 0% (inactive) |  |
| Cn1c(=O)c2c(nc(N3CCCCCC3)n2CC(O)COc2ccc(Cl)cc2)n(C)c1=O (configuration not stated) | 7% (inactive) |  |
| NC(=O)C1CCN(C(=O)c2ccc(C(F)(F)F)cc2)CC1 | 12% (inactive) |  |
| COc1ccccc1NC(=O)C1=C(C)Nc2ncnn2C1c1ccc(C)o1 (configuration not stated) | 3% (inactive) | 2.5 |
| O=C(Nc1cccc2c1CCCC2)C1CCN(C(=O)NC2CCCCC2)CC1 | 13% (inactive) |  |
| N#Cc1ccccc1-n1c(N)c(C(=O)N2CCCC2)sc1=S | 4% (inactive) |  |

| SMILES | inhibition | inhibition [1] [%] |
| --- | --- | --- |
| CC(=O)N1CCN(C(=O)Nc2cccc(C(F)(F)F)c2)CC1 | 17% (inactive) |  |
| O=C(CSc1nnnn1-c1ccc2c(c1)CCC2)Nc1ccc2c(c1)OCCO2 | 0% (inactive) |  |
| COC(=O)c1ccc(Oc2nc(Nc3ccc(F)cc3)nc(N3CCCC3)n2)cc1 | 4% (inactive) |  |
| COc1cc(C2C(C(=O)c3sc(C)nc3C)=C(O)C(=O)N2CCN(C)C)cc(OC)c1OC (configuration not stated) | 17% (inactive) |  |
| O=C1c2ccccc2C(=O)N1c1ccccc1S(=O)C(F)(F)F (configuration not stated) | 12% (inactive) |  |
| COC(=O)CSc1nc(C2CC2)nc2ccccc12 | 15% (inactive) |  |
| Cc1ccc(C(=O)NC2CC(C)(C)NC(C)(C)C2)c(C)c1 | 1% (inactive) |  |
| COc1ccc2[nH]c3ccc(OC)cc3c2c1 | 6% (inactive) |  |
| CCOc1ccc2[nH]c(=O)c(CN(CCCO)C(C)=O)cc2c1 | 20% (inactive) |  |
| C#CCN1CC(C)/C(=N/O)CC1C (configuration not stated) | 7% (inactive) |  |
| CCc1nnc(NC(=O)CCC(=O)O)s1 | 0% (inactive) |  |
| Cc1ccccc1CN1CCN(C(=O)c2cccc(F)c2)CC1 | 0% (inactive) | 2 |
| COc1ccccc1NC(=O)CN1CCN(S(=O)(=O)c2ccc(Br)cc2)CC1 | 5% (inactive) |  |
| CC(C)N(C(=O)Cn1c(SCC(=O)N2CCN(c3ccccc3)CC2)nc2ccccc21)C(C)C | 4% (inactive) |  |
| CCOc1ccc(CNC(=O)C2CCC(=O)N2C2CCCC2)cc1OC (configuration not stated) | 11% (inactive) |  |
| CCn1ncc(Br)c1C(=O)Nc1cc(C)ccc1F | 6% (inactive) |  |
| Cc1ccc(S(=O)(=O)N2CCN(C(=O)CCC(=O)NC3CCCc4ccccc43)CC2)cc1 (configuration not stated) | 21% (inactive) |  |
| CC1CCc2c(sc(NC(=O)c3ccc(Cn4cc(Br)cn4)o3)c2C(N)=O)C1 (configuration not stated) | 0% (inactive) |  |
| COCCN(CC(=O)Nc1ccccc1C)S(=O)(=O)c1ccc(S(=O)(=O)N2CCCC2)cc1 | 10% (inactive) | 2.5 |
| CC1CCCCC1NC(=O)CCS(=O)(=O)c1cccc2nonc12 (configuration not stated) | 0% (inactive) |  |
| N=c1c2c3c(sc2ncn1N)CCCCC3 | 17% (inactive) |  |
| CCOC(=O)N1CCN(S(=O)(=O)c2cc3c(cc2C)NC(=O)CO3)CC1 | 14% (inactive) |  |
| CCOC(=O)c1[nH]c2ccc(OC)cc2c1NC(=O)CCN1CCN(Cc2ccccc2)CC1 | 6% (inactive) |  |
| O=C1CSC(=O)N1CCOCCN1C(=O)CSC1=O | 8% (inactive) |  |
| CCOc1ccc(CNC(=O)C2CC(=O)N(C3CCCC3)C2)cc1OC (configuration not stated) | 8% (inactive) |  |

| SMILES | inhibition | inhibition [1] [%] |
| --- | --- | --- |
| COc1ccc(N(CC(=O)NC2CCCCCCC2)S(=O)(=O)c2c(C)nn(C)c2C)cc1 | 10% (inactive) |  |
| c1csc(-c2nc(-c3ccncc3)no2)c1 | 0% (inactive) |  |
| CCOC(=O)c1cccc(NC(=O)CN(c2ccc(C)cc2)S(=O)(=O)c2c(C)noc2C)c1 | 13% (inactive) |  |
| CCOC(=O)CSc1nc2c(c(=O)n(Cc3ccccc3Cl)c(=O)n2C)n1C | 5% (inactive) |  |
| CCOC(=O)C1CCN(C(=O)C2CCN(S(=O)(=O)c3c(C)noc3C)CC2)CC1 | 11% (inactive) |  |
| Cn1c(SCC(=O)N2CCOCC2)nnc1-c1ccc(NC(=O)c2ccccc2F)cc1 | 40% (active) |  |
| CCC1CCCCN1CCCNC(=O)Cn1nc(-c2ccccc2)ccc1=O (configuration not stated) | 26% (active) |  |
| Cn1c(=O)oc2cc(S(=O)(=O)N3CCC(C(=O)Nc4ccc(OC(F)(F)F)cc4)CC3)ccc21 | 14% (inactive) | 2 |
| O=C(O)CCN1C(=O)CC2(CCCCC2)C1=O | 12% (inactive) |  |
| Cc1ccc(C)c(NC(=O)C2CCCN2C(=O)OC(C)(C)C)c1 (configuration not stated) | 0% (inactive) |  |
| O=C(Cn1nc(Cc2cccnc2)c2ccccc2c1=O)NCC1COc2ccccc2O1 (configuration not stated) | 7% (inactive) |  |
| Cc1nc2nc[nH]n2c(=O)c1NC(=O)c1cccc(OCC(C)C)c1 | 12% (inactive) |  |
| c1cnc(NC2C3CC4CC(C3)CC2C4)nc1 (configuration not stated) | 7% (inactive) |  |
| CC1(C)CC(=O)C=C(NC2CC(C)(C)NC(C)(C)C2)C1 | 8% (inactive) |  |
| CCOC(=O)C1CCN(C(=O)C2CCN(S(=O)(=O)CC)CC2)CC1 | 2% (inactive) |  |
| Cc1cc(NC(=O)Cn2nc(C(F)(F)F)c3c2CCCC3)no1 | 3% (inactive) |  |
| COc1ccc(CCn2nnnc2C(c2ccccc2)N2CCN(C)CC2)cc1OC (configuration not stated) | 18% (inactive) |  |
| C1=C(CCNc2ncnc3c2cnn3-c2ccccc2)CCCC1 | 8% (inactive) | 0.5 |
| CCOc1cc2[nH]c(=S)n(CCCN3CCCC3=O)c(=O)c2cc1OCC | 14% (inactive) |  |
| Fc1ccc2nc(Nc3nc4c(s3)CCCC4)sc2c1 | 8% (inactive) |  |
| COc1ccc(C(c2nnnn2C2CCCCC2)N2CCN(c3ccccc3F)CC2)cc1 (configuration not stated) | 3% (inactive) |  |
| COc1ccc(OC)c2[nH]c(=O)c(CCNC(=O)C(C)(C)C)cc12 | 7% (inactive) |  |
